Granule exo inh: blocks lytic granule exocytosis. AID 651702. actives 0.66% (n = 360,000). TALL-104 LAMP-1 surface exposure, flow cytometry; cells stimulated with thapsigargin and PMA. inhibition, % at 10 µM;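 active means inhibition above about 55%, limit read from the data; inconclusive means no clear call, values can overlap the other calls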
Myeloid diff MLP: promotes myeloid progenitor differentiation; ER-HoxA9 myeloid progenitors, lysozyme-GFP differentiation, flow cytometry; calls only at 10 µM; actives 1% (n = 360,000); AID 624256;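 active means normalized GFP-positive differentiation at or above the plate's own cutoff, the solvent-only control mean plus 3 SD; inconclusive means no clear call, values can overlap the other calls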;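 further: cells exposed to compound for four days before flow analysis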
ABCB6 inh MLPCN: blocks the human ABCB6 transporter; AID 602162; actives 0.19% (n = 360,000); K562-ABCB6 porphyrin accumulation, flow cytometry, 1 h; hits give low values; fluorescence ratio to DMSO, % at 10 µM;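 active means fluorescence ratio to DMSO below 75%, the collection mean minus 3 SD; inconclusive means too few cells collected in the well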;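 further: signal is porphyrin accumulated inside mitochondria; lower ratio means ABCB6 inhibition with less porphyrin fluorescence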
Target sequence (Q9NP58 whole entry, looked up): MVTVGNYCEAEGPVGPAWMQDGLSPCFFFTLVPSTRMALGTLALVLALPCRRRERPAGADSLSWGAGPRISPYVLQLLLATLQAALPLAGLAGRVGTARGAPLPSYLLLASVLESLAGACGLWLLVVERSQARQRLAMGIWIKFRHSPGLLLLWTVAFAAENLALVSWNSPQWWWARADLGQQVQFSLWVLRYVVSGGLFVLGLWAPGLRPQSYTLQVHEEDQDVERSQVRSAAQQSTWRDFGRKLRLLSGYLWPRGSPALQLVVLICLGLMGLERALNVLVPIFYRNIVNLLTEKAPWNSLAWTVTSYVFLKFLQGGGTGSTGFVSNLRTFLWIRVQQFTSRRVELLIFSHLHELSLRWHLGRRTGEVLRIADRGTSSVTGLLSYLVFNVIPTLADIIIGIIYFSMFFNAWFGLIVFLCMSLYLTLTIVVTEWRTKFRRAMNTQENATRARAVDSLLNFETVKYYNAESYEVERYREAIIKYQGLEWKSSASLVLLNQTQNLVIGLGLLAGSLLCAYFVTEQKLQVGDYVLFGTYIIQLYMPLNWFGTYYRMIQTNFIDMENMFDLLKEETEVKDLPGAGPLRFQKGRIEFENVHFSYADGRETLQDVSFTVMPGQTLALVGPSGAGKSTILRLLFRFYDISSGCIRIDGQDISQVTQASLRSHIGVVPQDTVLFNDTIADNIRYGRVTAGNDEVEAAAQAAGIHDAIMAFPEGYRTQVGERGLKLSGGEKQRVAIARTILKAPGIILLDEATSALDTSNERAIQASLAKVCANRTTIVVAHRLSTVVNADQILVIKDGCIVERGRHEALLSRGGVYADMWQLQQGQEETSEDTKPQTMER
Each line names hits and unclear results; the compound was inactive in the other large screens. Sampled rows, rich in hits. Any-hit rate of the full collection: about 1.8%.

Cc1ccc(C=NNc2nc3c([nH]2)c(=O)n(C)c(=O)n3C)cc1	Granule exo inh 84
Cc1ccc(N(CC(=O)NC2CCCC2)C(=O)CNC(=O)c2cccs2)c(C)c1	none
Cc1ccc(-c2csc(N/N=C/c3ccco3)n2)cc1	none
Cc1ccc(S(=O)(=O)N2C[C@H]3N(C(=O)OC(C)C)N(C(=O)OC(C)C)C[C@H](OC(=O)Nc4cccs4)[C@@]3(O)C2)cc1	none
COc1ccc(C)cc1-n1c(C)cc(C=O)c1C	none
O=C(NCc1ccccn1)c1cc(-c2ccc(-c3ccccc3)cc2)nc2ccccc12	Myeloid diff MLP active
O=C(O)c1ccc(N2C(=O)/C(=C/c3ccc(-c4ccc([N+](=O)[O-])cc4)o3)C=C2c2ccccc2)cc1	Granule exo inh 56, Myeloid diff MLP active
NS(=O)(=O)c1ccc(NC2(C(=O)O)CCCC2)cc1	Myeloid diff MLP active
CC(=O)c1sc2nsc(SCCN3CCCCC3)c2c1N	none
COc1cc(/C=C/C(=O)c2ccc3c(c2)OCCO3)cc(Br)c1OCC(=O)N(C)C	Granule exo inh 102, Myeloid diff MLP active
Cc1nc(N2CCN(C(=O)c3ccco3)CC2)c2c3c(sc2n1)CCCC3	Myeloid diff MLP inconclusive
CCOc1ccc2c(c1)nc(SCC(=O)c1cccs1)n2C	none
Nc1cc(N)nc(SCc2ccccc2Cl)n1	none
COc1ccc(CCNc2nc(-c3ccc(F)cc3)c(CC(=O)O)s2)cc1OC	Myeloid diff MLP active
COc1ccc(C2C3=C(CC(C)(C)CC3=O)Nc3c2c(=O)[nH]c2nc(C)nn32)cc1 (centres undefined)	Myeloid diff MLP active
COc1ccc(C2C(C(=O)c3ccco3)=C(O)C(=O)N2CCOCCO)cc1OC (centres undefined)	none
COc1ccc(N2CCN(CCCNC(=O)CCC(=O)N3CCOc4ccc(Cl)cc43)CC2)cc1	none
O=[N+]([O-])c1ccc(C2=NN(c3ccccc3)C(c3ccco3)C2)cc1 (centres undefined)	Myeloid diff MLP active
COc1ccc(CCNCc2ccccc2N2CCCC2)cc1	none
Cc1ccc(C)c(Cn2nnc3c(=O)[nH]c(C4CCN(C(=O)c5cccs5)CC4)nc32)c1	none
CCCN(CC(=O)Nc1ccccc1C)C(=O)COC(=O)c1cnc(C)cn1	none
COc1ccccc1C(=O)Nc1ccc2c(c1)nc1n2CCN(C2CCCCC2)C1	Myeloid diff MLP active
C=CCn1c(SCC(=O)NCC2CCCO2)nnc1-c1ccccc1 (centres undefined)	none
CC(C)(C)OC(=O)NCC12C=CC(O1)C1C(=O)N(Cc3ccccc3)C(=O)C12 (centres undefined)	Granule exo inh 85
O=C(O)CN1CCc2ccccc2C1	none
Cc1ccc(Cn2c(CN(C)Cc3ccccc3)nc3c2c(=O)n(C)c(=O)n3C)cc1	none
CC(C)n1ncc2c(C(=O)Nc3cccc(C#N)c3)cc(C3CC3)nc21	none
Cc1ccc([C@@H]2C[C@H]3[C@@H](CN2S(=O)(=O)c2ccc(C)cc2)C(=O)C[C@@H](c2cccc(Cl)c2)N3S(=O)(=O)c2ccc(C)cc2)cc1	none
CCN(CC(=O)Nc1c(F)cccc1F)C(=O)CCc1nc2sc3c(c2c(=O)[nH]1)CCCC3	none
COc1ccc(S(=O)(=O)Nc2c(O)c3ccccc3oc2=O)cc1	Myeloid diff MLP active
O=C(CSc1nnc(Cc2ccccc2)o1)Nc1ccc(N2CCOCC2)cc1	none
COc1cc(/C=C(\C#N)c2nc3ccccc3s2)ccc1OCC(=O)Nc1ccccc1	Myeloid diff MLP active
O=C(CSc1nc2ccccc2[nH]1)Nc1ccccc1N1CCOCC1	none
CC(=O)C(Cc1cnc(Cl)s1)(Cc1cnc(Cl)s1)C(C)=O	none
CCC(C)(C)NC(=O)C(c1ccccc1Cl)N(C(=O)CCC(=O)Nc1cc(C)on1)c1ccc(NC(C)=O)cc1 (centres undefined)	none
COC(=O)c1ccccc1COc1cccn2c(N(C)C(=O)CCC3CCCC3)c(C)nc12	none
O=C(Nc1ccc2c(c1)CCCN2C(=O)c1cccs1)c1cccc(F)c1	Myeloid diff MLP inconclusive
O=C(c1ccc(Cn2cc([N+](=O)[O-])cn2)o1)N1N=C(C(F)F)CC1(O)C(F)F (centres undefined)	none
CCOC(=O)C1CCN(C(=O)CSc2nccc(C)n2)CC1	none
COc1ccc(CCNC(=O)CN(c2cc(OC)ccc2OC)S(=O)(=O)c2ccccc2)cc1	none
O=C(COc1cccnc1[N+](=O)[O-])N1N=C(c2ccc(Cl)cc2)CC1c1ccco1 (centres undefined)	Myeloid diff MLP active
COc1ccc(OCC(=O)N/N=C(\C)CC(=O)Nc2cccc([N+](=O)[O-])c2)cc1	none
Cc1cccc(N2C(=O)CC(Sc3nc(C)cc(C)n3)C2=O)c1 (centres undefined)	none
O=C1CC(C(=O)Nc2ccc(Cl)cc2[N+](=O)[O-])C2(CCCCC2)O1 (centres undefined)	none
COc1cc(CNC(C)(C)CO)cc(Br)c1OCc1ccccc1	none
CCOC(=O)c1cc2c(=Cc3ccc(N(C)C)cc3)c3ccccc3n2[n+]1C	Granule exo inh 67 (no result: Myeloid diff MLP)
CC(NCCN(C)C)C1CCC2C3CCc4cc(O)ccc4C3CCC12C (centres undefined)	Myeloid diff MLP inconclusive
CCn1nc(C)c(NC(=O)c2cnn3c(C(F)F)cc(-c4ccccc4)nc23)c1C	none
O=C(/C=C1\NC2(CCCC2)Cc2ccccc21)N1CCOCC1	Granule exo inh 77
CC(C)(C)c1ccc(C(=O)O[C@H]2[C@H](Cc3ccccc3)NS(=O)(=O)[C@H]3C[C@@H]4C=C[C@]23O4)cc1	none
CN1C(=O)N(c2ccccc2)C(Nc2nncs2)C1(C)C (centres undefined)	Myeloid diff MLP active
COC(=O)[C@]1(C)N[C@H](CN(C)C(=O)c2ccccc2)[C@@H]2C(=O)N(C)C(=O)[C@@H]21	none
COC(=O)c1ccccc1C(=O)c1c(C)cc(C)cc1C	none
O=C(CN1CCCCC1)Nc1nnc(-c2ccccc2)s1	none
CN(C)c1ccc(C=c2c3cc(O)ccc3n3c2cc(-c2ccccc2)[n+]3C)cc1	Myeloid diff MLP active
CCC(=O)c1cn(CC(=O)Nc2cccc(C)c2C)c2ccccc12	none
CCCCn1nnnc1C(c1ccnc2ccccc12)N1CCN(C/C=C/c2ccccc2)CC1 (centres undefined)	none
O=C(OCc1ccc(F)cc1)c1ccc2c(c1)-c1ccccc1C2=O	none
Cc1cc(Cl)c(C)c(S(=O)(=O)N2CCN(CC(=O)N3CCOCC3)CC2)c1Cl	Myeloid diff MLP active
N#Cc1c(C(F)(F)F)cc(-c2ccccc2)nc1SCc1nc(N)nc(N2CCOCC2)n1	Myeloid diff MLP active
Cc1ccc(SCCC(=O)OCC(=O)Nc2ccc(C(N)=O)cc2)cc1	none
CC(=O)Oc1ccc(C(=O)[C@H]2[C@H]3C(=O)N(c4ccc(C)cc4)C(=O)[C@H]3[C@@H]3C=CC=NN32)cc1	Myeloid diff MLP active
CCCCN1C(=O)c2ccc(C(=O)Nc3cccc(C)c3C)cc2C1=O	none
CCOC(=O)c1cc(C#N)c(SCC(=O)c2cc(C#N)c(SC)nc2C)[nH]c1=O	none
CN1C(=O)N(c2cccc3ccccc23)C(n2cncn2)C1(C)C (centres undefined)	none
COc1ccc(-c2nc(=S)[nH][nH]2)cc1	Granule exo inh 56
CC(=O)Oc1ccc(/C=C2\N=C(C3CCCCC3)OC2=O)cc1	none
COc1ccc(N(CC(=O)NCc2ccco2)S(=O)(=O)c2ccccc2)cc1	none
COc1ccc(NC(=O)CCCNC(=O)c2ccc(Cl)cc2)cc1S(=O)(=O)N1CCCCC1	none
O=C1NCCOC(=O)[C@@H](Cc2ccc(F)cc2)C/C=C\C[C@@H]1CC(=O)N(CCO)Cc1ccccc1	none
O=C(Nc1ccc(F)cc1)Nc1nnc([C@@H]2C[C@H](O)[C@@H](CO)O2)s1	none
COC1=CC(=O)C(C2CC(=O)c3c(O)cc(O)cc3O2)=CC1=O (centres undefined)	Granule exo inh 67
CC(Oc1ccc(Br)cc1)C(=O)Nc1ccc(N2CCOCC2)cc1N1CCOCC1 (centres undefined)	none
O=C(CN(C(=O)c1csnn1)c1cccc(F)c1)NCc1ccc2c(c1)OCO2	none

High-throughput results from PubChem.
